Screening data as filed in PubChem BioAssay.
Only some compounds are listed: those with a hit (about 11% of all), similar ones and a draw of the others.
HP1b chromo inh = inhibitors of HP1-beta chromodomain binding to methylated histone tails | AlphaScreen HP1-beta / biotin-H3K9me3 peptide binding | Potency, µM (highest dose often 114 µM), actives largely listed as inhibitors | actives 0.56% (n = 390,000); note: nearly all actives have a fitted effect of over 70% in size
Target sequence (P83916 whole entry, looked up): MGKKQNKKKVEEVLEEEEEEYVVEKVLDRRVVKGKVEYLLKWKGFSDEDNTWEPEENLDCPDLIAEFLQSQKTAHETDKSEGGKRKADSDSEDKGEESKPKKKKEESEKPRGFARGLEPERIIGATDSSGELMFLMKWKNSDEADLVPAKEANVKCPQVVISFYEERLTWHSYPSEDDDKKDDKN
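HP1-beta protein (50 nM final) preincubated 30 min at room temperature with biotinylated H3(1-18)K9me3 peptide (50 nM) in PBS pH 7.4, 0.01% Tween-20, then compound added for 30 min. AlphaScreen streptavidin donor/nickel chelate acceptor beads (10 ug/mL final), 30 min dark, luminescence read.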
PLK1 PBD inh = PLK1 (human) polo-box domain binding inhibition. Potency, µM, most hits filed as inhibitors. AID 720504. actives 2.8% (n = 360,000). Plk1 PBD binding of FITC phosphopeptide, fluorescence polarization; note: series mostly up to about 57 µM; nearly all actives have a fitted effect of over 65% in size
Target sequence (P53350 whole entry, looked up, the tested form may be a part): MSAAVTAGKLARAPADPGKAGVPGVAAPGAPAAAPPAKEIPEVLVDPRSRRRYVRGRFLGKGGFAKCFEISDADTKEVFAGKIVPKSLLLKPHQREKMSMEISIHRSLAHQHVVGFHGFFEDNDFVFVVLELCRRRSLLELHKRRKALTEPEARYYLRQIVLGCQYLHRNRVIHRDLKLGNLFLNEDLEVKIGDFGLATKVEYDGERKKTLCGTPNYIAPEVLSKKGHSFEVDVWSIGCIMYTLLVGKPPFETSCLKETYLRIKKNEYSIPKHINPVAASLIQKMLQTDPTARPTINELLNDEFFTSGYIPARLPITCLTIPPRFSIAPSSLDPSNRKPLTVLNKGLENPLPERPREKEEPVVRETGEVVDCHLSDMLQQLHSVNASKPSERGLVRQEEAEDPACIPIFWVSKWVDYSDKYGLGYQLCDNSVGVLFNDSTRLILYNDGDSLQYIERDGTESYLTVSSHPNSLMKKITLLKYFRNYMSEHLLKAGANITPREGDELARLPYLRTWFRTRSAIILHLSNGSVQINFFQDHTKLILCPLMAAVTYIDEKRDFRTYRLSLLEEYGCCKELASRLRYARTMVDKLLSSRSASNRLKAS
JMJD2A Tudor = blocks the human JMJD2A Tudor domain; AlphaScreen JMJD2A-Tudor / H3K4me3 peptide binding; Potency, µM (doses to about 114 µM), actives largely listed as inhibitors; actives 4.4% (n = 390,000); note: nearly all actives have a fitted effect of over 50% in size
G9a inh = inhibitors of human histone lysine methyltransferase G9a | Potency, µM (highest dose often 102 µM), actives largely listed as inhibitors | AID 504332 | actives 8.8% (n = 350,000) | G9a H3K9 monomethylation, AlphaScreen, 2 h; note: nearly all actives have a fitted effect of over 75% in size
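Quantitative HTS format: methyltransferase activity on a biotin-tagged H3K9 peptide is measured by AlphaScreen, using a rabbit anti-monomethyl-H3K9 antibody with streptavidin donor and anti-IgG acceptor beads. Final levels are 20 nM enzyme, 500 nM peptide, 20 uM SAM; 2 h RT.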
VDR inh = vitamin D3 receptor (human) inhibition | P11473 | VDR-SRC2-3 peptide fluorescence polarization, 2 h | Potency, µM, usual class: inhibitors | actives 0.93% (n = 400,000) | AID 504847
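VDR–SRC2-3 interaction, FP format. Cmpds 23 nl via pintool, brief spin, 2 h ambient incubation.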
BAZ2B inh = blocks human BAZ2B; AID 504333; actives 4.4% (n = 360,000); AlphaScreen BAZ2B-H3K14Ac peptide displacement; Potency, µM (top dose mostly 114 µM), usual class: inhibitors; Q9UIF8; note: nearly all actives have a fitted effect of over 60% in size
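AlphaScreen displacement of biotin-H3(5-23)K14Ac peptide (50 nM final) from BAZ2B (50 nM final) in PBS pH 7.4, 0.01% Tween-20; complex preformed 30 min RT, then compounds (top 110 uM) 30 min RT, beads 20 min dark.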
Of the large screens only hits and unclear results are named; the others gave an inactive call. Calls come from the whole dose curve; as a rule, active = well fitted curve in the direction sought with a large enough effect; inconclusive = small, poorly fitted or top-dose-only effect, or another doubt; inactive = no such curve, though single readings can be large; an effect the other way counts as inactive or inconclusive.

O=C(Nc1cccs1)NC1CCCC1	G9a inh 32µM
Cc1[nH]n(-c2cccc(Cl)c2)c(=O)c1-c1ccccc1	BAZ2B inh inconclusive
O=C(CSc1nc(-c2ccccc2)nn1C(=O)c1ccccc1)Nc1cccc([N+](=O)[O-])c1	PLK1 PBD inh inconclusive, JMJD2A Tudor inconclusive, BAZ2B inh 56.2µM (no result: G9a inh)
Cc1ccc(NC(=S)N2CCN(Cc3ccccc3)CC2)cc1	none
COC(=O)CC1C(=O)NCCN1C(=O)CSc1nc2ccccc2s1 (stereo not given)	PLK1 PBD inh 13µM, G9a inh 7.1µM, VDR inh inconclusive (no result: BAZ2B inh)
Cc1ccc(OCCC(=O)N2CCN(c3ccc(O)cc3)CC2)cc1	JMJD2A Tudor 14µM, G9a inh 11µM
Cc1cc(C)c2oc(C(=O)Nc3ccc(S(=O)(=O)N4CCCC(C)C4)cc3)cc(=O)c2c1 (stereo not given)	none
Cc1ccc(Nc2n[nH]c(=S)s2)c(C)c1	PLK1 PBD inh 24µM (no result: HP1b chromo inh, JMJD2A Tudor, G9a inh, VDR inh, BAZ2B inh)
CCn1cc(C(=O)NCCCN(C)C)c(=O)c2cc(F)c(N3CCN(C)CC3)cc21	G9a inh 35µM
Cc1ccc(-n2cc(C(=O)O)c(=O)cc2C)c(C)c1	G9a inh 50µM, BAZ2B inh inconclusive
CN1CCN(C(c2ccc(C(F)(F)F)cc2)c2ccc3cccnc3c2O)CC1 (stereo not given)	HP1b chromo inh inconclusive, PLK1 PBD inh 3.77µM, JMJD2A Tudor 56.2µM, G9a inh 7.94µM, VDR inh 31.6µM, BAZ2B inh 39.8µM
Cc1cc(-c2ccc(C)c(S(=O)(=O)Nc3cc(C)on3)c2)on1	none
CC1=C(/C=C/C(C)=C/C=C/C(C)=C\CO)C(C)(C)CCC1	G9a inh 25µM, VDR inh inconclusive (no result: HP1b chromo inh, PLK1 PBD inh, JMJD2A Tudor, BAZ2B inh)
Cc1ccnc(NS(=O)(=O)c2ccc(NC(=O)c3ccc(S(=O)(=O)N4CC(C)OC(C)C4)cc3)cc2)n1 (stereo not given)	BAZ2B inh inconclusive
CC1=CC23C(=O)C(C=C(CO)[C@@H](O)[C@]2(O)[C@H]1O)[C@H]1[C@@H](C[C@H]3C)C1(C)C (stereo not given in full)	none (no result: HP1b chromo inh, PLK1 PBD inh, JMJD2A Tudor, G9a inh, BAZ2B inh)
O=[N+]([O-])c1ccc(SCCc2ccccn2)cc1	PLK1 PBD inh 17µM, G9a inh 13µM
CN(C)c1nc(C=C(C#N)C#N)c(Cl)n1-c1ccc(F)cc1	PLK1 PBD inh 15µM, G9a inh inconclusive, VDR inh 25.1µM
O=C(CCN1CCc2ccccc2C1)c1ccc2c(c1)OCCO2	PLK1 PBD inh 24µM, G9a inh 8.9µM, VDR inh inconclusive
Cc1ccsc1C(=O)N/N=C/C=C/c1ccccc1[N+](=O)[O-]	G9a inh inconclusive
c1ccc(-c2sc3ccccc3c2-c2ccc(OCCN3CCCCC3)cc2)cc1	none (no result: G9a inh, BAZ2B inh)
Fc1ccc(COc2ccccc2C(=S)N2CCCC2)cc1	HP1b chromo inh inconclusive, PLK1 PBD inh 4.2µM, JMJD2A Tudor 79µM, G9a inh 1.8µM, VDR inh 50µM
Cn1c(SCc2ccc(Br)cc2)nnc1-c1ccccn1	G9a inh inconclusive, BAZ2B inh 79µM
CCN(CC(=O)Nc1ccc(OC)cc1)C(=O)c1ccc2ccccc2c1	none (no result: G9a inh, BAZ2B inh)
Cc1ccc(C)c(NC2=C(Cl)C(=O)OC2OC(C)C)c1 (stereo not given)	none
Cc1ccc(CNC(=O)CN2C(=O)COc3ccccc32)cc1	none (no result: PLK1 PBD inh)
COc1ccc(OC)c(S(=O)(=O)NCC(c2ccco2)N2CCc3ccccc32)c1 (stereo not given)	JMJD2A Tudor inconclusive, G9a inh 50µM, BAZ2B inh inconclusive
CCOc1ccc(NC(=O)N2CC=C(c3c[nH]c4ccccc34)CC2)cc1	JMJD2A Tudor inconclusive, BAZ2B inh inconclusive (no result: PLK1 PBD inh)
COc1ccc(Cl)cc1N1C(=O)CN(Cc2cc(OC)c(OC)c(OC)c2)C1=S	HP1b chromo inh inconclusive, PLK1 PBD inh 7.52µM, JMJD2A Tudor inconclusive, G9a inh 35.5µM, VDR inh inconclusive
COc1ccc(Cl)cc1NS(=O)(=O)c1cccc(C(=O)NCC2(N(C)C)CCCCC2)c1	none
Cn1c(=O)[nH]c(=O)c2c1nc([N+](=O)[O-])n2Cc1ccccc1	PLK1 PBD inh 2.4µM, VDR inh inconclusive
Fc1ccccc1N1CCN(c2nnc(C(F)(F)F)c3nnn(Cc4ccccc4)c23)CC1	none (no result: PLK1 PBD inh)
Cc1cc(N2C(=O)C(O)=C(C(=O)c3cc4ccccc4o3)C2c2ccc(Cl)cc2)no1 (stereo not given)	PLK1 PBD inh inconclusive, JMJD2A Tudor inconclusive, BAZ2B inh inconclusive
CC(C)NC(=O)Nc1cccs1	G9a inh 14µM
COc1ccc(-c2cc(-c3ccc(OC)cc3)nc(-c3ccc4c(c3)NC(=O)CO4)c2)cc1	none
Cc1ccc(NNC(=O)c2ccno2)cc1Cl	G9a inh 8.9µM
COc1cccc(CNC(=O)c2cccc(NC(=O)c3nsc4ccccc34)c2)c1	none (no result: PLK1 PBD inh)
Nc1ccc(N=Nc2ccccc2)c2ccccc12	JMJD2A Tudor 35.5µM, G9a inh 10µM, BAZ2B inh 11.2µM
CCOC(=O)N1CCN(c2cc(=O)n(-c3ccccc3C)c(=O)[nH]2)CC1	none (no result: BAZ2B inh)
CCN1CCCC1Cn1cnc2c([nH]c3ccc(Cl)cc32)c1=O (stereo not given)	none
COc1ccc(-c2csc(-c3ccc(O)cc3)n2)cc1	PLK1 PBD inh 21µM, VDR inh inconclusive
COc1ccc(O)c(C(=O)/C=C/c2cc3ccccc3o2)c1	HP1b chromo inh 3.55µM, JMJD2A Tudor 28.2µM, G9a inh inconclusive, VDR inh inconclusive, BAZ2B inh 11.2µM
Cc1nn(C)c(C)c1NC(=S)Nc1ccc(S(=O)(=O)Nc2ncccn2)cc1	G9a inh 71µM
Nc1c(-c2ccc(Cl)cc2)cnn1-c1ccccc1	none
CCN1C(=O)/C(=C2/C=CC=CN2C)SC1=S	HP1b chromo inh inconclusive, G9a inh inconclusive, BAZ2B inh inconclusive
CCOC(=O)C1CCCN(C(=O)c2cc(-c3ccncc3)nc3ccccc23)C1 (stereo not given)	none
COc1ccccc1NC(=O)C1=C(C)Nc2nc(SCc3ccccc3F)nn2C1c1cccs1 (stereo not given)	none (no result: PLK1 PBD inh)
O=C1c2ccccc2NC(c2ccc([N+](=O)[O-])cc2)N1O (stereo not given)	G9a inh 56.2µM
Cc1ccccc1-c1nc(CNC(=O)NC2CCCCC2)c(C)o1	none (no result: PLK1 PBD inh)
CCOc1ccccc1C(=O)Nc1cccc(-c2nc3ccccc3s2)c1	G9a inh inconclusive (no result: PLK1 PBD inh)
CCN(CC(=O)Nc1c(F)cccc1F)C(=O)c1ccc(COc2ccccc2)o1	none
CC(=O)CSc1nc2c(c(=O)[nH]c(=O)n2C)n1Cc1cccc(Br)c1	PLK1 PBD inh 19µM, G9a inh 22µM
CCN1CCN(Cc2c(O)ccc3c(=O)c(Oc4ccccc4C(C)C)c(C(F)(F)F)oc23)CC1	none (no result: PLK1 PBD inh)
COc1cc(C2NC(=O)NC(C)=C2C(=O)OC2CCCC(C)C2)ccc1O (stereo not given)	none
